The text below walks through data of PubChem BioAssay (NCI).

Values joined by “and” are separate entries in the source; they are usually repeats but may differ in a detail not shown here. Equal values may be shown once. About 83,000 compounds went through this panel and 20% of them were active in at least one assay; those are over-represented in the sample as a whole.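 Each cell line was grown in a 96-well plate and treated with one concentration of compound for 48 hours. Values below 10 were considered active.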 Some structures have more than one record in an assay (separate samples or runs), and their calls can disagree. Active and inactive are the calls of the source.

Common to all, as to experiment: NCI-60 one-dose screen, 48 h (100 = growth as untreated, 0 = no growth, -100 = all killed)
Experiment [1] concerns SR leukemia. The settings on record: 10 µM unless noted.
Experiment [2] concerns OVCAR-8 ovarian.
The test system of experiment [3] is OVCAR-5 ovarian.
The subject of experiment [4] is OVCAR-4 ovarian.
In experiment [5] the test system is SK-OV-3 ovarian.
Experiment [6] relates to IGROV1 ovarian.
The subject of experiment [7] is OVCAR-3 ovarian.
Experiment [8] deals with HS 578T breast.
Experiment [9] has as its system NCI/ADR-RES ovarian.
The subject of experiment [10] is T-47D breast.
Experiment [11] relates to BT-549 breast.
In experiment [12] the test system is SW-620 colon.
In experiment [13] the test system is MCF7 breast. The following applies: 10 µM unless noted.
Experiment [14] has as its system HCT-116 colon. The settings on record: 10 µM unless noted.
The test system of experiment [15] is HCC-2998 colon.
The subject of experiment [16] is KM12 colon.
Experiment [17] has as its system RPMI-8226 leukemia.
For experiment [18], the system named is MDA-MB-435 melanoma.

For the compound `CC1=C(/C=C/C(C)=C/C=C/C(C)=C/C(=O)Nc2ccc(O)cc2)C(C)(C)CCC1`, the growth in experiment [1] was -4.85% (active); in [2] (10 µM unless noted) it was 65.9% (inactive); in [3] (10 µM unless noted) it was 89.9% (inactive); in experiment [4] (10 µM unless noted), 44.3% (inactive); in experiment [5] (10 µM unless noted) it was 69.3% (inactive); in experiment [6] (10 µM unless noted) it was -0.235% (active). Besides, the growth in experiment [7] (10 µM unless noted) was 27.8% (inactive); in [8] (10 µM unless noted), 63.3% (inactive); in [9] (10 µM unless noted), 39.1% (inactive); in experiment [10] (10 µM unless noted), 5.78% (active); in [11] (10 µM unless noted), 21.9% (inactive); in experiment [12] (10 µM unless noted), 67.2% (inactive). In addition, the growth was 8.82% (active) in experiment [13], 55.3% (inactive) in experiment [14], 51% (inactive) in experiment [15] (10 µM unless noted) and 34.2% (inactive) in experiment [16] (10 µM unless noted).

On to `CCN(CC)C(=S)SSC(=S)N(CC)CC`, for which the growth is 45.4% (inactive) and 110% (inactive) in experiment [17] (10 µM unless noted); 65.8% (inactive) and 89.4% (inactive) in experiment [2] (10 µM unless noted); 86% (inactive) and 100% (inactive) in experiment [3] (10 µM unless noted); 76.6% (inactive) and 94.6% (inactive) in experiment [4] (10 µM unless noted); 98.7% (inactive) and 102% (inactive) in experiment [5] (10 µM unless noted); 77.5% (inactive) and 113% (inactive) in experiment [6] (10 µM unless noted). Besides, the growth was 68.3% (inactive) and 108% (inactive) in experiment [7] (10 µM unless noted); 111% (inactive) in [8] (10 µM unless noted); 84.1% (inactive) and 106% (inactive) in experiment [9] (10 µM unless noted); 79.4% (inactive) and 87.3% (inactive) in experiment [10] (10 µM unless noted); 90.6% (inactive) and 90.3% (inactive) in [11] (10 µM unless noted); 83.3% (inactive) and 106% (inactive) in experiment [18] (10 µM unless noted). Also, the growth in experiment [12] (10 µM unless noted) is 77.2% (inactive) and 109% (inactive); in experiment [13], 71.4% (inactive) and 95.9% (inactive); in experiment [14] it was 58.6% (inactive) and 93.8% (inactive); in [15] (10 µM unless noted) it was 91.9% (inactive) and 102% (inactive); in experiment [16] (10 µM unless noted), 88.8% (inactive) and 97.5% (inactive).

With `CC1=C(/C=C/C(C)=C/C=C/C(C)=C/C=N/NC(=S)NC(=S)N/N=C/C=C(C)/C=C/C=C(C)/C=C/C2=C(C)CCCC2(C)C)C(C)(C)CCC1`, the growth was 23.6% (inactive) and 1.02% (active) in [1]; -12.5% (active) and -74.8% (active) in experiment [2] (10 µM unless noted); -48.3% (active) and -77.7% (active) in experiment [3] (10 µM unless noted); 17% (inactive) and -0.538% (active) in experiment [4] (10 µM unless noted); 57.5% (inactive) in [5] (10 µM unless noted); -34.8% (active) and -39.5% (active) in [6] (10 µM unless noted). For the same compound, the growth in [7] (10 µM unless noted) is -74.5% (active) and -99.4% (active); in [9] (10 µM unless noted) it was -34% (active) and -58.9% (active); in experiment [10] (10 µM unless noted), -5.98% (active); in [12] (10 µM unless noted), -73.9% (active) and -83.4% (active); in [13], 16.8% (inactive) and 9.28% (active); in experiment [16] (10 µM unless noted), -8.44% (active) and -50.7% (active).

Take `O=C(O)c1sccc1O`: the growth in [17] (10 µM) was 71.4% (inactive); in experiment [17] (100 µM), 16% (inactive); in experiment [2] (10 µM) it was 82.4% (inactive); in experiment [2] (100 µM) it was 37.8% (inactive); in experiment [3] (10 µM) it was 102% (inactive); in experiment [3] (100 µM), 38% (inactive). The growth was 76.5% (inactive) in [4] (10 µM); 29.9% (inactive) in experiment [4] (100 µM); 84.5% (inactive) in experiment [5] (10 µM); 80.9% (inactive) in experiment [5] (100 µM); 74.7% (inactive) in experiment [6] (10 µM); 36% (inactive) in experiment [6] (100 µM). For the same compound, the growth was 75.1% (inactive) in experiment [7] (10 µM); 11.1% (inactive) in experiment [7] (100 µM); 65.6% (inactive) in [8] (10 µM); 19.5% (inactive) in experiment [8] (100 µM); 81.5% (inactive) in experiment [9] (10 µM); 36% (inactive) in experiment [9] (100 µM). Also, the growth was 53.9% (inactive) in experiment [10] (10 µM); 18.2% (inactive) in experiment [10] (100 µM); 69.5% (inactive) in experiment [11] (10 µM); 11.6% (inactive) in experiment [11] (100 µM); 77.8% (inactive) in [18] (10 µM); 0.533% (active) in [18] (100 µM). The growth in experiment [12] (10 µM) was 93.3% (inactive); in experiment [12] (100 µM), 24% (inactive); in [13], 15.4% [100 µM] (inactive); in experiment [14] it was 15.5% [100 µM] (inactive); in [15] (10 µM), 109% (inactive); in experiment [15] (100 µM) it was 38.5% (inactive). Moreover, the growth in experiment [16] (10 µM) is 78.3% (inactive); in experiment [16] (100 µM) it was 2.5% (active).

For `S=C1SCN(Cc2ccccc2)CN1Cc1ccccc1`, the growth in experiment [1] was 52.9% (inactive); in [2] (10 µM unless noted) it was 93.3% (inactive); in experiment [3] (10 µM unless noted) it was 93.2% (inactive); in experiment [4] (10 µM unless noted), 86.4% (inactive); in experiment [5] (10 µM unless noted), 103% (inactive); in experiment [6] (10 µM unless noted) it was 34.5% (inactive). For the same compound, the growth was 32.4% (inactive) in [7] (10 µM unless noted); 90.4% (inactive) in experiment [8] (10 µM unless noted); 73.6% (inactive) in experiment [9] (10 µM unless noted); 41.4% (inactive) in experiment [10] (10 µM unless noted); 93.6% (inactive) in experiment [11] (10 µM unless noted); 32.9% (inactive) in experiment [12] (10 µM unless noted). Also, the values for the growth in experiment [13], in [14] and in [16] (10 µM unless noted) were 17.8% (inactive), 7.28% (active) and 5.8% (active), respectively.
